# Laboratory results from ChEMBL document CHEMBL4513216, “Probing the Open Global Health Chemical Diversity Library for Multistage-Active Starting Points for Next-Generation Antimalarials” (ACS Infect Dis, 2020).
# About 8,600 (12%) of roughly 69,000 compounds showed an effect of 50% or more. This excerpt belongs to a sample that is enriched for strong results.
# System: Plasmodium berghei
# Assay: Screen against P. berghei liver stage (PbLuc), transformed with Luciferase, at 10uM
# Type: functional, HepG2
# Conditions: tested at 10 uM
row,Structure (SMILES),INHIBITION
1,CCN1CC2(CC1=O)CN(C(=O)NC(C)C)CCN(C(=O)NC(C)C)C2,27.5%
2,Cc1cc(CN(C)C2CCCN(Cc3noc(C)n3)C2)no1 (stereo unspecified),-14.7%
3,CC(C)Oc1ncccc1CNC(=O)N1CCC(C(N)=O)C1 (stereo unspecified),40.3%
4,CN(C)CCNC(=O)c1ccc(OC2CCN(CC3CC3)CC2)c(Cl)c1,-73.6%
5,Cc1cc(C)n(CC2CCCN2CCC(=O)Nc2cc(C)on2)n1 (stereo unspecified),11.4%
6,O=S(=O)(C1CC1)N1CCO[C@@H]2CN(Cc3cccs3)C[C@@H]2C1,-23.4%
7,CCc1ncc(C(=O)N2CCCCC2Cn2cccn2)s1 (stereo unspecified),33.6%
8,CSC1=Nc2c(cnn2-c2ccc(C)cc2)C2=NCCCN12,69.8%
9,Cn1cnnc1SCC(=O)NC1CC(=O)N(CCc2ccccc2)C1 (stereo unspecified),-6.18%
10,N#Cc1cnc(N2Cc3cnn(Cc4ccc(F)cc4)c3C2)nc1N,61.2%
11,Cc1ccc(N2CCCC(NCCCS(C)(=O)=O)C2)nn1 (stereo unspecified),14.9%
12,Cc1cc(C(N)=O)c2c(Br)cccc2n1,53.2%
13,Cc1cc(CC2COc3ccccc3C2)cnc1N (stereo unspecified),75.1%
14,CC(C)(C)n1nnnc1CN(Cc1ccccc1)Cc1ccc(Cl)cc1,81.4%
15,Cn1cc(C(=O)N2CCOc3cc(F)ccc32)ccc1=O,16.1%
16,CCS(=O)(=O)N1C[C@@H]2CN(Cc3cnn(C)c3)CCO[C@@H]2C1,-13%
17,CN1CCN(Cc2cn3c(n2)CN(C(=O)c2ccco2)CC3)CC1,17.4%
18,CCn1nc(C)c(CNC(=O)NCC(C)(O)c2ccccc2)c1C (stereo unspecified),-6.12%
19,CCn1c(N)nc2cc(C(=O)NCCNc3ncccc3C)cnc21,-87.1%
20,CS(=O)(=O)c1cccc(C(N)c2ccc(F)cc2)c1 (stereo unspecified),-9.76%
21,O=C(O)c1cn(-c2ccccn2)c(=O)c2ccccc12,-44.2%
22,CC(Cn1ccnc1)NC(=O)N(C)Cc1ccc2c(c1)OCO2 (stereo unspecified),7.12%

row,Structure (SMILES),INHIBITION
1,CC(=O)Nn1ccc2c(nnc3c(-c4ccccc4)cnn32)c1=O,58.5%
2,CC(=O)N1CCC(c2nn(C)c3nccnc23)C1 (stereo unspecified),-2.11%
3,CC(C)CSCCN1CCN(S(C)(=O)=O)CC1,45.3%
4,Cc1cccc(N2CCN(C(=O)CNCCn3cccn3)CC2)c1,-76.5%
5,CCN1CCC2(CC1)CC(NC(=O)c1csnn1)c1ccccc1O2 (stereo unspecified),41.2%
6,Cc1cc(N2CCCN(C(=O)CSCC3CC3)CC2)ccn1,37.6%
7,Cc1nc(CN2CCC23CCN(Cc2ccoc2)CC3)cs1,26.7%
8,CCn1cc(C(=O)N2CCCC(c3nccs3)C2)cn1 (stereo unspecified),56%
9,NC(=O)c1cnc(NC2CC2)nc1CCNC(=O)Cc1ccccc1,-50.3%
10,CCNC(=O)C(C)NC(=O)c1cnc(-c2ccc(C)cc2C)s1 (stereo unspecified),50.5%
11,CCN(C)Cc1cccc(CNC(=O)CSCc2ccccn2)c1,20.8%
12,CCN(CC)Cc1ccc(C(=O)N2CCCC2Cn2cc(C)cn2)o1 (stereo unspecified),-4.3%
13,CN(Cc1ccc(F)cc1)[C@@H]1CN(S(C)(=O)=O)C[C@H]1O,14.12%
14,COc1ccc(C)c(NC(=O)NCc2cccc(N(C)C)n2)c1,-35.2%
15,CCc1ccc2nc(C)cc(C(=O)N[C@@H]3C[C@@H](CO)N(C)C3)c2c1,22.1%
16,O=C(Cn1nc2c(cc1=O)CCCC2)NC(C(=O)O)c1ccccc1 (stereo unspecified),69.8%
17,C[C@H]1CN(C)C[C@@]12COCCN(C(=O)Cc1ccccc1)C2,-21.7%
18,CCN(Cc1ccoc1)C(=O)NC1CCN(C(=O)OC(C)(C)C)C1 (stereo unspecified),1.93%
19,CC(=O)Nc1ccsc1C(=O)N1CC[C@H]2CC[C@@H](C1)N2C,33.3%
20,CN(C)c1ccc(CN(CC2CCCO2)C(=O)c2csnn2)cc1 (stereo unspecified),11.8%
21,Cn1cc(CN2CCn3cc(CNC(=O)CC4CC4)nc3C2)cn1,33.4%
22,O=C(c1cncs1)N1CCOC(c2cc(CCO)[nH]n2)C1 (stereo unspecified),-4.5%

row,Structure (SMILES),INHIBITION
1,COc1ccccc1CNC(=O)CS(=O)(=O)Cc1ccccc1,29.8%
2,Cc1ccc(O)c(CN2CCc3nc(-c4cccnc4)nc(O)c3C2)c1,32.8%
3,Cc1cnc(C)c(N2CCN(Cc3ccc(-c4cc[nH]n4)o3)CC2)n1,-7.48%
4,Cc1cc(C)cc(C(=O)NCCCNc2ncccn2)c1,55.4%
5,COC(=O)C1CN(Cc2nc(C(C)(C)C)cs2)C[C@@H](C)O1 (stereo partly specified),21.7%
6,O=C(Cc1ccccn1)N1CCc2nc(-c3cnccn3)nc(O)c2C1,5.69%
7,CC(NCc1ccccc1Cl)c1ccc2[nH]c(=O)[nH]c2c1 (stereo unspecified),40.9%
8,CCCn1ncc(CN2C[C@@H]3CCCN3C[C@H]2CCSC)c1C,37.6%
9,CN(Cc1ncnn1C)C(=O)Nc1ccc(OC(F)F)cc1,21.2%
10,CC(C(=O)NCc1ccnc(N2CCCC2)c1)n1cccn1 (stereo unspecified),13.275%
11,Cc1cccc(-n2nnnc2C2(NCc3ccco3)CCCCC2)c1,28.7%
12,Nc1nc2c(c3c1C(=O)NC3=O)CCC2,41.9%
13,O=C(Cc1ccccn1)N1CCC2(CC1)[C@H](O)C[C@@H]2O,39%
14,N#Cc1c(Cl)nsc1NCc1cccnc1OCC(F)(F)F,88.5%
15,c1cnc(N2CCC3(CCCN(CC4CC4)C3)CC2)nc1,61.1%
16,Cc1cnn(C2CCCN(C(=O)c3ccc(OCC4CC4)nc3)C2)c1 (stereo unspecified),13.483%
17,CC(C)c1nn(C)c(N(C)C)c1CNCc1cccnc1N(C)C,14.815%
18,COc1ccc(C(C)C)cc1C1CC(=O)NCc2nc(N(C)C)sc21 (stereo unspecified),52.2%
19,Cc1nccc(C2CCCCN2Cc2ccc(F)cc2)n1 (stereo unspecified),41.2%
20,CC(C)[C@@H]1CN(C(=O)C2(c3ccccc3)CCN(C)CC2)C[C@H]1N(C)C,39.4%
21,Cc1cc(C)c(CNC(=O)NC(C)c2ccc3c(c2)CCC3)c(=O)[nH]1 (stereo unspecified),48.2%
22,Cn1cc(N2C(=O)C[C@@H]3[C@@H]2CCN3C(=O)c2ccco2)cn1,12.2%

row,Structure (SMILES),INHIBITION
1,CC(C)c1ccc(OCCNC(=O)c2ccoc2)cc1,87.1%
2,COc1cccc(-c2n[nH]cc2CNC2CCN(C3CC3)CC2)c1,3.46%
3,Cc1ccc(C)c(OC2CCN(C(=O)CNc3ccccc3Cl)CC2)c1,83.9%
4,COC(=O)CSc1nnc(CCNC(=O)OC(C)(C)C)o1,52.5%
5,CC(=O)N(Cc1ncc(C)o1)C1CCN(CCc2cnn(C)c2)C1 (stereo unspecified),-36.1%
6,CCOc1ccc(C(C)NC(=O)N2CCC(C(N)=O)CC2)cc1OC (stereo unspecified),47.4%
7,NCc1cnn(-c2ccccc2C(=O)NCCCn2ccnc2)c1,54.6%
8,CS(=O)(=O)N1CCc2ncc(CNC(=O)C3CCC3)n2CC1,-18.2%
9,CCC(CC)C(=O)N1CCC(c2nn(CCN)c3nccnc23)C1 (stereo unspecified),41.2%
10,CCC1CN(CC(=O)NC(C)C)CCO1 (stereo unspecified),-8.22%
11,CS(=O)(=O)c1ccccc1C(=O)NCCCN1CCc2ccccc2C1,52.1%
12,CCc1ccc(CN2C[C@@H](C)C3(CCN(CC(=O)N(C)C)C3=O)C2)o1 (stereo partly specified),21.1%
13,Cc1cc(CN(C)C(=O)C(c2cccnc2)N2CCOCC2)n[nH]1 (stereo unspecified),51.7%
14,CCn1ccnc1CN1CCN(CC(O)c2cccc(F)c2)CC1 (stereo unspecified),-94.9%
15,CCC(C)NC(=O)c1ccc(NC(=O)CCc2ccncc2)c(C)c1 (stereo unspecified),39%
16,Cc1c(C(=O)N2CCN(C)CC2)n(C)c2ccc(Cl)cc12,20.9%
17,COc1cccc(C(=O)N2CCN(CC(O)c3ccccc3)CC2)c1 (stereo unspecified),32.2%
18,O=C(c1cc(F)ccc1Br)N1CCN(C(=O)C2CC2)CC1,12.9%
19,Cc1cccc(N2CC[C@H]3CO[C@H](CN(C)Cc4ccco4)[C@H]3C2)n1,46.4%
20,COc1ccc(OC2CCN(C(=O)c3ccc(C(C)=O)s3)CC2)cc1,71.5%
21,O=C(NC[C@]1(O)CCN(Cc2ccsc2)C[C@H]1O)c1c[nH]cn1,-0.275%
22,CSc1cccc(NC(C)C(=O)Nc2nccs2)c1 (stereo unspecified),44.4%

row,Structure (SMILES),INHIBITION
1,CC1(C)CC1(C(=O)N1CC(c2cccnc2)C1)c1ccccc1F (stereo unspecified),28.7%
2,CN1Cc2ccccc2CC2(CCN(CCO)CC2)C1=O,-9.23%
3,CNc1ccnc(NCCC(=O)Nc2ccccc2OC)n1,49.7%
4,CCN(Cc1cccc2c1OCO2)C(=O)Nc1ccccn1,-67.3%
5,O=C(CC1[C@H]2CN(Cc3ccc(F)cc3)C[C@@H]12)N1CCCC1 (stereo partly specified),-7.28%
6,Nc1nnnn1NCc1ccccc1C(F)(F)F,-24.6%
7,O=C1CSC(c2ccsc2)c2sccc2N1 (stereo unspecified),20.5%
8,Clc1cccc(-n2cnnn2)c1N1CCCCC1,67.3%
9,COC(=O)c1cccc(C(=O)N2CCCC(n3cncn3)C2)c1 (stereo unspecified),15.5%
10,CCOc1c(Br)cc(C2c3c(n[nH]c3C)N=C3COC(=O)C32)cc1OC (stereo unspecified),72.4%
11,Cc1cc(N2CCC(O)CC2)nc(C)n1,41%
12,Cc1cnn(CC2CCCCN2C(=O)Cc2c(C)noc2C)c1 (stereo unspecified),8.53%
13,O=C(CSCC1CC1)N1CCc2[nH]nc(COc3ccccc3)c2C1,11.9%
14,Cc1ccc2c(n1)N(C)CCN(C(=O)NC(C)C)C2,23.6%
15,c1cncc(CN2CCC(c3csc4nccn34)CC2)c1,3.295%
16,O=C(c1csc(I)c1)N1CCc2c(ncn2C2CC2)C1,76%
17,CC(C)N1CCN(C(=O)c2[nH]nnc2Nc2ccccc2F)CC1,4.35%
18,CSCCCN1C[C@@H]2CC[C@H]1CN(Cc1[nH]cnc1C)C2,45.8%
